According to the supplement of paper PMC10849652:
About 7,900 targets were measured; listed, in parts, are those with a hit and a random draw of the rest. About 0.6% of all pairs of compound and target were hits.

Columns and labels:
Assay in all cases: log2 fold change, soluble protein after heating vs DMSO (PISA); higher = thermal stabilisation; K562 cells, 10 uM, 30 min; active = over 0.2 and 3.5 SD of the protein, either way, in both replicates (recomputed)
[1] = compound: C1=CC=C(C=C1)[C@H](COC2=CC3=C(C=C2)NC(=O)N3)NC(=O)C4=CC=CN(C4=O)CC5=CC(=C(C=C5)F)F
In short: (§1)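 Soluble protein was defined as the supernatant after 21,000xg for 90 min. It came from K562 cells at 2×10^6 cells/mL given 10 μM compound for 30 min, heated in aliquots for 3 min across 48°C-58°C, pooled, and extracted in PBS with 0.5% NP-40 at 4°C, and was quantified by TMTpro 16plex LC-MS/MS with equalised channel sums. Thermal stability against control samples, from duplicates, is reported as log2 fold change.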

[2] = compound: CC1=C(SC2=C1C(=N[C@H](C3=NN=C(N32)C)CC(=O)N)C4=CC=C(C=C4)Cl)C
In short: as §1

[3] = compound: CC1=C2C(=CC=C1)N=C(N(C2=O)C3=CC=CC=C3C)CN4C=NC5=C(N=CN=C54)N
In short: as §1

[4] = compound: Cc1sc2c(c1C)C(c1ccc(Cl)cc1)=N[C@@H](CC(=O)OC(C)(C)C)c1nnc(C)n1-2
In short: as §1

[5] = compound: c1ccc([C@@H]2C[C@H]2NC2CCNCC2)cc1
In short: as §1

Measured: log2 fold change

SUMO1 (UniProt P63165)
Sequence of UniProt P63165 (P63165 whole entry, looked up): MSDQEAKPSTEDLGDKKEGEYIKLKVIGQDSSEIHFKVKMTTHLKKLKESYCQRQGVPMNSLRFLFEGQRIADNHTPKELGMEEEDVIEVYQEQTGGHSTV
inactive: [1] -0.004 | [2] -0.097 | [3] -0.048 | [4] 0.231 | [5] 0.152

TCOF1 isoform 4 (UniProt Q13428)
inactive: [1] 0.016 | [2] 0.006 | [3] 0.018 | [4] 0.033 | [5] 0.042

TATDN2 (UniProt Q93075)
Sequence of UniProt Q93075 (Q93075 whole entry, looked up): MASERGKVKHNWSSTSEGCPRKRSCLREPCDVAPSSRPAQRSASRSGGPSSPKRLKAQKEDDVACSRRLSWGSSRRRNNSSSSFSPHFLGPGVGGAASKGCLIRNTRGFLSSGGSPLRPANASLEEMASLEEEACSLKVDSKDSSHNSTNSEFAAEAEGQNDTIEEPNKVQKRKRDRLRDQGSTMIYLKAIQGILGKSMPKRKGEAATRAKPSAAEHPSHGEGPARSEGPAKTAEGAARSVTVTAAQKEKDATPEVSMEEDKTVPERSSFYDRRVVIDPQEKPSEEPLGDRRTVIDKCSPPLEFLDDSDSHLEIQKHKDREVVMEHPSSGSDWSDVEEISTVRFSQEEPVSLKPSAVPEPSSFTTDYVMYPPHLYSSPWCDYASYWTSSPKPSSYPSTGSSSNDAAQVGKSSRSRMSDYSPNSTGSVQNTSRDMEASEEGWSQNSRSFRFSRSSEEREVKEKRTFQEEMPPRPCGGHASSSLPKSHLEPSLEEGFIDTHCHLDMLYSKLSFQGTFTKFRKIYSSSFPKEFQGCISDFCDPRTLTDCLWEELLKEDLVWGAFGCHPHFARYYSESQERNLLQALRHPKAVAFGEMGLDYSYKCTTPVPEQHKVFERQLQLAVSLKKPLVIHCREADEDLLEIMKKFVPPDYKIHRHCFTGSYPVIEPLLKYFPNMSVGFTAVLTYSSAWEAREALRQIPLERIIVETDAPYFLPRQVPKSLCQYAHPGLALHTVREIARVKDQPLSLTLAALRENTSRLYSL
inactive: [1] -0.044 | [2] -0.067 | [3] -0.037 | [4] 0.069 | [5] 0.071

SLC39A11 (UniProt Q8N1S5)
Sequence of UniProt Q8N1S5 (Q8N1S5 whole entry, looked up): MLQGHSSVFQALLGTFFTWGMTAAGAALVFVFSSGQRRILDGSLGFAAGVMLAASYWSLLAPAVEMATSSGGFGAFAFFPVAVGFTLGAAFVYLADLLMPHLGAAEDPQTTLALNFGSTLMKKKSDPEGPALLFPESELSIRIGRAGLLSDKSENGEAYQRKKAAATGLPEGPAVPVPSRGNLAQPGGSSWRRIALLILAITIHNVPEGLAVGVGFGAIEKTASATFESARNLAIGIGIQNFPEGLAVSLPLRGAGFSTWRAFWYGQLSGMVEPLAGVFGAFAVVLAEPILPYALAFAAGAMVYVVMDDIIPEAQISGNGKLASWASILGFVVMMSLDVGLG
inactive: [1] 0.053 | [2] 0.072 | [3] 0.078 | [4] -0.323 | [5] -0.003

SLC7A6 (UniProt Q92536)
Sequence of UniProt Q92536 (Q92536 whole entry, looked up): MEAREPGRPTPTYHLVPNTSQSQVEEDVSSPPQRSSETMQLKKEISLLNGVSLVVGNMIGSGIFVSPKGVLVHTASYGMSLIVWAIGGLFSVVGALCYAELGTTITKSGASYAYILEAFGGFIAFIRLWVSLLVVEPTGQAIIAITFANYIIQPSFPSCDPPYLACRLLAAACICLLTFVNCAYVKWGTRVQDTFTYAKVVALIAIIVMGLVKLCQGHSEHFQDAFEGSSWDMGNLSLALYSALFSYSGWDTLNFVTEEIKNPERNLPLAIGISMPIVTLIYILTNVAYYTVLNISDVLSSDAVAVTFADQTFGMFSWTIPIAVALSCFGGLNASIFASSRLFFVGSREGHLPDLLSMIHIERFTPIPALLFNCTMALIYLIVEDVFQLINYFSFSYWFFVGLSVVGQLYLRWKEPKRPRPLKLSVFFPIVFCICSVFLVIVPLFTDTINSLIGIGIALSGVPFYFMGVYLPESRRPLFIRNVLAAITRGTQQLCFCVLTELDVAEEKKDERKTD
inactive: [1] -0.063 | [2] 0.023 | [3] 0.053 | [4] 0.012 | [5] 0.06

SYF2 (UniProt O95926)
inactive: [1] 0.032 | [2] 0.029 | [3] -0.077 | [4] 0.145 | [5] 0.065

SPG11 (UniProt Q96JI7)
inactive: [1] 0.095 | [2] 0.05 | [3] 0.444 | [4] 0.24 | [5] 0.083

STOM (UniProt P27105)
inactive: [1] 0.06 | [2] -0.019 | [3] -0.014 | [4] -0.021 | [5] 0.082

TJP2 isoform 7 (UniProt Q9UDY2)
Sequence of UniProt Q9UDY2 (Q9UDY2 whole entry, looked up): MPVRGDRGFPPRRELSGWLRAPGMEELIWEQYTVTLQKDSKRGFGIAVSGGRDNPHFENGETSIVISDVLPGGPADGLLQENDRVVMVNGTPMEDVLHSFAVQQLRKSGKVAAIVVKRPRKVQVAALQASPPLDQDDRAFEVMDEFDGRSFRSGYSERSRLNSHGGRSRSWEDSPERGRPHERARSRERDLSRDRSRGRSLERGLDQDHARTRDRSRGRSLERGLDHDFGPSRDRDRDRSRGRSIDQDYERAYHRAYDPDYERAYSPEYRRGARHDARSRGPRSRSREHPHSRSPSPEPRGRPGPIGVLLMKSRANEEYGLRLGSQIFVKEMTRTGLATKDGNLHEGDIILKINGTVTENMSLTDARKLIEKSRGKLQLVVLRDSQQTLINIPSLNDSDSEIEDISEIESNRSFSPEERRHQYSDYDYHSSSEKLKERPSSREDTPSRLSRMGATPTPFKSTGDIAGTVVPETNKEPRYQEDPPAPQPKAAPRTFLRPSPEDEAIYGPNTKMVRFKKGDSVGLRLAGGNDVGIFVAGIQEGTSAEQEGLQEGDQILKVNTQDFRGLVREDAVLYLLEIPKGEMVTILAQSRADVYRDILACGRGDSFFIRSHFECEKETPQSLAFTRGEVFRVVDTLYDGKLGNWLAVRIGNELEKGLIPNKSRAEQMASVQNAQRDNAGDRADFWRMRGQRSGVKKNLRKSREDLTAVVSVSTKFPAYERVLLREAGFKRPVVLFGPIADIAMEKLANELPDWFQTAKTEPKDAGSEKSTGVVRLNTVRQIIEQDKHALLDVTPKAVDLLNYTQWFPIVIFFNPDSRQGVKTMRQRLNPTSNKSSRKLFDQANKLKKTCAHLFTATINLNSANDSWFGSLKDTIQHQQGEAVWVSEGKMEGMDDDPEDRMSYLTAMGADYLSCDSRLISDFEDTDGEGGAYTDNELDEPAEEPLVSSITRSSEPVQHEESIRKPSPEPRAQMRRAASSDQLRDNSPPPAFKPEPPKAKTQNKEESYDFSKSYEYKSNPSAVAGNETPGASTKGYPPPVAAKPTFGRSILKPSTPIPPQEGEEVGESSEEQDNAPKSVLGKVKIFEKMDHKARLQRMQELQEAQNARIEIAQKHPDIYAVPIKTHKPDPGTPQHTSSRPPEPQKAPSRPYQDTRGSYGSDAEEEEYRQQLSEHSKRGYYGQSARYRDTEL
inactive: [1] -0.03 | [2] 0.084 | [3] 0.081 | [4] 0.04 | [5] -0.044

SMG1 (UniProt Q96Q15)
inactive: [1] -0.104 | [2] 0.003 | [3] -0.004 | [4] 0.02 | [5] -0.071

STXBP2 isoform 3 (UniProt Q15833)
Sequence of UniProt Q15833 (Q15833 whole entry, looked up): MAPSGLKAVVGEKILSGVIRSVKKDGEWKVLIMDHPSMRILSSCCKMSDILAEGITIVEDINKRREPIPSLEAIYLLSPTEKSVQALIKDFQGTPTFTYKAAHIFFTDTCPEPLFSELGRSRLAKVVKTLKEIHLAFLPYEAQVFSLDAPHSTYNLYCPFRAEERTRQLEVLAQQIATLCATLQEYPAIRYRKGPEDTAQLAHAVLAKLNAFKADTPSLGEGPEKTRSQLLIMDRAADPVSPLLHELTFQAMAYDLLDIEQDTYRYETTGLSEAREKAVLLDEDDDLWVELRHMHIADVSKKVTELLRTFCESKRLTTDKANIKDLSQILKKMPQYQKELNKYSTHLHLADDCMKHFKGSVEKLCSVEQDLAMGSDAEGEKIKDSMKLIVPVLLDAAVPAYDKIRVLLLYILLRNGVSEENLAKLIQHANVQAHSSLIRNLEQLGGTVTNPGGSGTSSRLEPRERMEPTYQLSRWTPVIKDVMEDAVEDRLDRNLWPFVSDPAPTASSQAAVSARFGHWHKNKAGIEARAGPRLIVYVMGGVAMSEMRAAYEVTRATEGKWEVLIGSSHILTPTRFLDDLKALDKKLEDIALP
inactive: [1] -0.15 | [2] -0.05 | [3] 0.071 | [4] 0.031 | [5] -0.03

TBC1D23 (UniProt Q9NUY8)
inactive: [1] -0.039 | [2] 0.068 | [3] 0.034 | [4] -0.003 | [5] -0.037

SPECC1 (UniProt Q5M775)
inactive: [1] -0.017 | [2] -0.087 | [3] 0.105 | [4] -0.012 | [5] 0.037

SMARCAD1 isoform 2 (UniProt Q9H4L7)
inactive: [1] -0.029 | [2] 0.071 | [3] 0.214 | [4] -0.129 | [5] 0.004

SNRNP27 (UniProt Q8WVK2)
inactive: [1] 0.027 | [2] -0.058 | [3] 0.021 | [4] 0.023 | [5] 0.044

SNX2 (UniProt O60749)
inactive: [1] -0.015 | [2] 0.069 | [3] 0.066 | [4] -0.026 | [5] -0.079

THRAP3 (UniProt Q9Y2W1)
inactive: [1] 0.09 | [2] 0.193 | [3] -0.072 | [4] 0.046 | [5] 0.028

STAT3 (UniProt P40763)
Sequence of UniProt P40763 (P40763 whole entry, looked up): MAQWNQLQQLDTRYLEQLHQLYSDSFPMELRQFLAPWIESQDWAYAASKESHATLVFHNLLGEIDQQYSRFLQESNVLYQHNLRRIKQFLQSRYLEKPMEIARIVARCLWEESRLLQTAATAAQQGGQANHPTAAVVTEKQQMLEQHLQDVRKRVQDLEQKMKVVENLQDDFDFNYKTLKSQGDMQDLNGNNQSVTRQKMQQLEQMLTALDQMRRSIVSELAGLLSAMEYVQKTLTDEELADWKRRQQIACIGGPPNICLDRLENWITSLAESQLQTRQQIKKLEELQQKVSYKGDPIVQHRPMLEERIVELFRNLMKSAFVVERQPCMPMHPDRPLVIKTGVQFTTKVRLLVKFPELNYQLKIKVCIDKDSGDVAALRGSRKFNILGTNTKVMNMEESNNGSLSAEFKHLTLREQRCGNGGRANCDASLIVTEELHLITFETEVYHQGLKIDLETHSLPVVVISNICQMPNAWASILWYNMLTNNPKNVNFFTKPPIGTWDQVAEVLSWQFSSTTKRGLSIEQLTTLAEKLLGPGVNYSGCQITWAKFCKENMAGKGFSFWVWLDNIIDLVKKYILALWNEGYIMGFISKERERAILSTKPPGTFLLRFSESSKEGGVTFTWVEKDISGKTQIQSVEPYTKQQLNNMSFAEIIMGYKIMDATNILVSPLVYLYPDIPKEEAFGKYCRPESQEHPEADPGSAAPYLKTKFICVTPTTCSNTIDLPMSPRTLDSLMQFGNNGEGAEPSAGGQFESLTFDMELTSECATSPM
inactive: [1] -0.033 | [2] 0.034 | [3] 0.1 | [4] 0.024 | [5] -0.006

ST3GAL2 (UniProt Q16842)
inactive: [1] 0.083 | [2] 0.006 | [3] 0.011 | [4] 0.005 | [5] 0.007

SP1 (UniProt P08047)
inactive: [1] 0.002 | [2] -0.029 | [3] 0.016 | [4] 0.051 | [5] 0.02

SUN2 (UniProt Q9UH99)
Sequence of UniProt Q9UH99 (Q9UH99 whole entry, looked up): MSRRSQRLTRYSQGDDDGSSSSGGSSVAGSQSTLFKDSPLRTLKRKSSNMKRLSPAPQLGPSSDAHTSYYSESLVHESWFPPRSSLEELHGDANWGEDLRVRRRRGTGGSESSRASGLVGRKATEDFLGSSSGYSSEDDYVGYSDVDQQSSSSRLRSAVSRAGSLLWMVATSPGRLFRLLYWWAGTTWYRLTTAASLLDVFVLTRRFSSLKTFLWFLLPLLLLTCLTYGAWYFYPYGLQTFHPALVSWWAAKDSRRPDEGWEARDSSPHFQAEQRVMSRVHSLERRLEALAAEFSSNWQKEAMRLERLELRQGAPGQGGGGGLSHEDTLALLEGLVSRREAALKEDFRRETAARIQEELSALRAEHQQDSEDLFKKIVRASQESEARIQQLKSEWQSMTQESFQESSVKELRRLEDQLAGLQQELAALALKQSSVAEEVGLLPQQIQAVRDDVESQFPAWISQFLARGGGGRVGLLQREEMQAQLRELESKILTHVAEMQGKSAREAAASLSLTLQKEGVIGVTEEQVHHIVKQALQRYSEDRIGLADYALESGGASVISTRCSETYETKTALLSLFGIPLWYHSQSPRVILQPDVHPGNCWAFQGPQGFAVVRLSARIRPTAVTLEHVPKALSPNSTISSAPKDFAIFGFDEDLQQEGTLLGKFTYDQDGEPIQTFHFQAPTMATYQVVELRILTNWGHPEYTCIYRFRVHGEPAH
inactive: [1] 0.029 | [2] -0.004 | [3] -0.025 | [4] 0.025 | [5] -0.015

STK39 (UniProt Q9UEW8)
inactive: [1] -0.105 | [2] -0.015 | [3] 0.034 | [4] -0.026 | [5] -0.029

TAOK3 (UniProt Q9H2K8)
inactive: [1] 0 | [2] 0.057 | [3] 0.002 | [4] -0.003 | [5] -0.024

SNRNP40 (UniProt Q96DI7)
inactive: [1] 0.054 | [2] -0.023 | [3] 0.007 | [4] 0.071 | [5] 0.022
